From PubChem BioAssay AID602405 (Broad Institute, 2012)
Out of some 360,000 compounds screened, about 350 (0.097%) were called active. The sample holds actives, similar compounds and a random draw of the others, so the mix is not that of the screen. Unmarked numbers belong to inactive results. Rule as the data show it: active = inhibition above about 16% (passing the limit was not always enough); inconclusive = no clear call, values can overlap the other calls; inactive = below that.

tested on: UDP-N-acetylbacillosamine N-acetyltransferase PglD (Campylobacter jejuni); experiment: C. jejuni PglD acetyltransferase inhibitors, primary screen, biochemical, DTNB colorimetric, single point (AID 602405); conditions: purified PglD enzyme, DTNB colorimetric CoA detection; at 12.5 µM; hits give high values

SMILES | inhibition
CS(=O)(=O)Nc1ccc2c(c1)[C@H]1C[C@@H](CC(=O)NCCc3ccccc3)O[C@@H](CO)[C@H]1O2 | 1.04%
CO[C@@H]1CN(C)C(=O)c2cc(NC(=O)C3CCC3)ccc2OC[C@H](C)N(Cc2nccs2)C[C@H]1C | 0.477%
CCCC#Cc1ccc([C@H]2[C@@H](CO)N(C(=O)C3CC3)[C@H]2C#N)cc1 | 0.491%
COc1ccc(NC(=O)C2=NNC(=O)CC2)cc1S(=O)(=O)N1CCCCC1 | 25.4% (active)
C[C@@H]1CN([C@@H](C)CO)C(=O)c2c(c3ccccc3n2C)-c2ccccc2CO[C@H]1CN(C)C(=O)N[C@H](C)c1ccccc1 | -3.17%
CCC(=O)Nc1ccc2c(c1)C(=O)N(C)C[C@@H](OC)[C@@H](C)CN(Cc1ccccc1F)[C@H](C)CO2 | 2.28%
CCCOc1ccc(F)cc1-c1cc(C(=O)NCc2ccc(F)cc2)[nH]n1 | 4.69%
CCOc1ccc(NC(=O)CCNC(=O)c2ccc(Br)cc2)cc1 | 1.93%
CC(=O)N(C)C[C@H]1Oc2cc(C#CCN(C)C)ccc2S(=O)(=O)N([C@H](C)CO)C[C@H]1C | -4.02%
COc1ccc(NC(=O)N(C)C[C@H]2OCCCC[C@@H](C)Oc3ccc(NC(=O)NC4CCCCC4)cc3C(=O)N([C@@H](C)CO)C[C@H]2C)cc1 | 4.17%
CC(C)CCNC(=O)c1[nH]c(C(F)(F)F)nc1-c1ccccc1 | -5.32%
CCCNC(=O)N1C[C@@H]2[C@H](c3ccccc31)[C@@H](CO)N2C(=O)NC(C)C | 4.12%
OC[C@@H]1Nc2ccc(-c3ccc(F)cc3)cc2[C@@H]2[C@H]1CCN2Cc1ccc(F)cc1 | 0.0285%
C[C@@H]1CCCCO[C@H](CN(C)C(=O)C2CCCCC2)[C@@H](C)CN([C@@H](C)CO)C(=O)c2cc(NC(=O)Nc3ccccc3)ccc2O1 | -3.55%
CCCC(=O)Nc1ccc2c(c1)C(=O)N(C)[C@H]1CC[C@@H](CC(=O)NCc3cccc(F)c3)O[C@H]1CO2 | 0.49%
CCOc1ccc(OCc2ccc(C(=O)Nc3cccc(C)n3)o2)cc1 | 1.24%
Cc1noc(C)c1NC(=O)N(C)C[C@@H]1Oc2ccc(NC(=O)Nc3ccc4c(c3)OCO4)cc2C(=O)N([C@H](C)CO)C[C@H]1C | -1.03%
C[C@@H]1CCCCO[C@@H](CN(C)S(=O)(=O)c2ccccc2)[C@H](C)CN([C@H](C)CO)C(=O)c2cc(NC(=O)CCC(F)(F)F)ccc2O1 | 0.918%
CC(=O)Nc1ccc(NC(=O)CCCNC(=O)c2ccc(Cl)cc2)cc1 | -4.6%
C[C@H](CO)N1C[C@H](C)[C@H](CN(C)S(=O)(=O)c2cn(C)cn2)OCCCC[C@H](C)Oc2ccc(N(C)C)cc2C1=O | -2.91%
COc1cccc(S(=O)(=O)N2CCCCN3[C@H](CO)[C@H](c4ccc(-c5ccncc5)cc4)[C@H]3C2)c1 | 2.87%

SMILES | inhibition
C[C@@H]1CN([C@H](C)CO)S(=O)(=O)c2ccc(-c3cccc(C#N)c3)cc2O[C@@H]1CN(C)C(=O)Nc1ccccc1F | -1.07%
Cc1noc(C)c1S(=O)(=O)Nc1ccc2c(c1)CC(=O)N([C@@H](C)CO)C[C@@H](C)[C@H](CN(C)C)O2 | -1.66%
CCOc1ccc(OCc2ccc(C(=O)N(C)c3ccccc3)o2)cc1 | 27.6% (active)
COCC(=O)Nc1ccc2c(c1)OC[C@H](C)N(C)C[C@@H](C)[C@@H](OC)CN(C)C2=O | -0.767%
Cc1noc(C)c1NC(=O)N(C)C[C@H]1OCCCC[C@H](C)Oc2ccc(NC(=O)Nc3ccc4c(c3)OCO4)cc2C(=O)N([C@H](C)CO)C[C@@H]1C | 3.46%
C=CCOC(=O)C1=C(C)NC(SCC(=O)OCC)=C(C#N)C1c1ccc(C)cc1 (stereo unspecified) | 25.9% (active)
CC=Cc1ccc2n(c1=O)C[C@@H]1[C@@H](CO)[C@H](C(=O)NCc3cccc(OC)c3)N[C@H]21 (mixture of isomers) | 0.651%
O=C(NCC[C@@H]1CC[C@@H](NC(=O)Nc2cc(F)ccc2F)[C@H](CO)O1)Nc1ccc(Cl)cc1 | 0.614%
Cc1ccc(S(=O)(=O)Nc2ccc3c(c2)C(=O)N([C@H](C)CO)C[C@H](C)[C@@H](CN(C)C(=O)NC(C)C)OCCCC[C@@H](C)O3)cc1 | -2.85%
C=CC1=C(C(=O)O)N2C(=O)[C@@H](NC(=O)/C(=N\OCC(=O)O)c3csc(N)n3)[C@H]2SC1 | -2.51%
CO[C@@H]1CN(C)C(=O)c2cc(NC(=O)NC3CCCCC3)ccc2OC[C@H](C)N(CC2CCOCC2)C[C@H]1C | -1.39%
C[C@@H]1CN([C@@H](C)CO)C(=O)c2cc(NC(=O)Cc3ccccc3)ccc2O[C@@H](C)CCCCO[C@H]1CN(C)C(=O)Nc1cccc2ccccc12 | -0.256%
O=C(CC1CC1)Nc1ccc2c(c1)[C@@H]1C[C@@H](CC(=O)NC3CCCCC3)O[C@@H](CO)[C@@H]1O2 | 0.63%
Cc1noc(C)c1NC(=O)Nc1ccc2c(c1)CC(=O)N([C@H](C)CO)C[C@H](C)[C@H](CN(C)C(=O)NC(C)C)O2 | 2.55%
Cc1ccc(S(=O)(=O)N2CCC(C(=O)N3CCCCCCC3)CC2)cc1 | -2.53%
C[C@@H]1CN([C@H](C)CO)C(=O)Cc2cc(NC(=O)C3CCCCC3)ccc2O[C@@H]1CN(C)S(C)(=O)=O | 56.5%
C[C@@H]1CN([C@@H](C)CO)C(=O)c2cccc(NS(=O)(=O)c3ccc(Cl)cc3)c2O[C@@H]1CN(C)C(=O)Nc1ccccc1 | 0.684%
COc1ccc(S(=O)(=O)Nc2cccc3c2O[C@@H](CN(C)C(=O)NC(C)C)[C@H](C)CN([C@@H](C)CO)C3=O)cc1 | 3.51%
COc1ccccc1C(=O)Nc1ccc(C)c(S(=O)(=O)N2CCCCC2)c1 | -5.07%
COCC#Cc1ccc2c(c1)O[C@@H](CN(C)C(C)=O)[C@H](C)CN([C@H](C)CO)S2(=O)=O | 2.69%
